# Screens: PubChem, National Center for Advancing Translational Sciences (NCATS)
# Sampled rows, rich in hits. Any-hit rate of the full collection: about 21%.
# Pf growth 48h: P. falciparum growth inhibition at 48 hours (one generation); 5.9% of 310,000 active; Potency, µM (series often up to 28.7 µM), without a hit: top-dose activity change, negative = inhibition, actives largely listed as inhibitors; P. falciparum luciferase growth in erythrocytes, 48 h; active = well fitted inhibition curve with a large enough effect; inconclusive = small, poorly fitted or top-dose-only effect, or another doubt; inactive = no such curve, though single readings can be large or run the other way; note: potency is the fitted concentration of half-maximal effect; % is set by controls: 0 for no effect and ±100 for the full control effect
#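 A one-generation exposure of luciferase-tagged malaria parasites in RPMI 1640/Albumax erythrocyte culture, 37 C and 5% CO2. Inhibition is inferred from decreased luminescence after adding detection reagent.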
# SARS PLP yeast: inhibitors of SARS-CoV papain-like protease in yeast. 0.19% of 330,000 active. AID 485353. Potency, µM (series often up to 32.9 µM), for the others: at the highest dose activity, positive = growth rescue, most hits filed as activators. S. cerevisiae expressing SARS-CoV PLpro, growth rescue; note: potency is the fitted concentration of half-maximal effect; 0% is about no effect; nearly all actives have a fitted effect of over 55% in size
# NS1 function inh: blocks influenza NS1 protein function; 0.4% of 270,000 active; AID 2326; Potency, µM (doses to about 46.1 µM), for the others: at the highest dose activity, positive = more growth; note: potency is the fitted concentration of half-maximal effect; actives are rising curves; nearly all actives have a fitted effect of over 50% in size
#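 A cell-based growth assay was used: compounds that relieve NS1-induced slow growth of budding yeast raise OD600. Assay medium was yeast nitrogen base with ammonium sulphate and -URA supplement, pH 6.0, with 2% galactose.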
# CHX counter: affects cycloheximide protein synthesis inhibition readout, counter-screen. max response, %. 12% of 300,000 active. cell reporter, cycloheximide protein synthesis inhibition counterscreen; in the data active = max response mostly above about 13%, no sharp cut-off; inactive = mostly below about 14%; note: read at 38.3 µM for the half of the compounds with a filed dose; 0% is about no effect
# Shiga toxin inh: Shiga toxin inhibition. Vero cells, Shiga toxin protein synthesis inhibition reporter. 9.2% of 290,000 active. inhibition, % at 38.7 µM; in the data active = inhibition mostly above about 28%, no sharp cut-off; inactive = mostly below about 43%; note: 0% is about no effect
# Pf growth 96h: P. falciparum growth inhibition at 96 hours | 6.9% of 320,000 active | P. falciparum luciferase reporter growth, 96 h | Potency, µM (doses to about 28.7 µM), for the others: top-dose activity change, negative = inhibition, usual class: inhibitors; active = well fitted inhibition curve with a large enough effect; inconclusive = small, poorly fitted or top-dose-only effect, or another doubt; inactive = no such curve, though single readings can be large or run the other way; note: potency is the fitted concentration of half-maximal effect; % is set by controls: 0 for no effect and ±100 for the full control effect
#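 Readout is luminescence from an integrated firefly luciferase in P. falciparum. Red cells, 2% hematocrit and 0.05% parasitemia final, were cultured with compound through two parasite generations (96 hours) at 37 C, 5% CO2.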
# The depositor's hits bear a star; i = inactive; ? = inconclusive; · = no result shown; [ ] = dose if it differs, or a comment. Unless noted, calls come from the whole dose curve.
SMILES,Pf growth 48h,SARS PLP yeast,NS1 function inh,CHX counter,Shiga toxin inh,Pf growth 96h
N#Cc1c(SCC(=O)N2CCCCC2)nsc1SCC(=O)N1CCCCC1,14.7µM*,-0.8%,-8.9%,-1.9,-4.2,0.0%
Cc1ccc(SCc2ccc(C(=O)Nc3ccccc3C(=O)NC(C)C)cc2)cc1,-4.9%,-21.4%,9.2%,-2.0,1.6,422.7%
CCOC(=O)c1c(NC(=O)CN2C(=O)NC(C)(c3ccc(Cl)cc3)C2=O)sc(C(=O)NC)c1C (stereo unspecified),8.28µM*,7.6%,13.9%,1.3,-1.3,4.65µM*
CN(C)c1ccc(C(=O)c2ccccc2)cc1,·,-12.4%,-45.2%,26.2*,41.0,133.3%
CC(C)(C)OC(=O)[C@H](Cc1ccccc1)NC(=O)c1nc[nH]c1C(=O)N1CCNCC1,·,4.7%,·,·,·,·
C(=N\N=C\c1ccncc1)/c1ccncc1,?,-3.8%,·,·,·,0.0%
COc1ccc(NCC(O)Cn2c(C)c(C)c3ccccc32)cc1 (stereo unspecified),?,-0.5%,1.1%,1.8,-7.8,7.38µM*
S=C(NCc1cccs1)Nc1cccc2ccccc12,14.8%,0.1%,-6.0%,1.5,20.7,-0.2%
CCCCn1c(N)c(N(CCOC)C(=O)CSCc2cccc(C)c2)c(=O)[nH]c1=O,-6.6%,1.6%,·,·,·,-9.9%
O=C(NCc1cccs1)c1cc(-c2ccccc2)nc2ccccc12,-1.2%,-28.4%,-11.9%,-4.0,-9.8,?
OCCN(Cc1ccccc1)Cc1ccc(F)c(F)c1,-1.1%,3.0%,6.6%,-3.4,-28.1,-7.5%
COC(=O)CCCC(=O)NC(C)c1cnn(-c2ccccc2C)c1C (stereo unspecified),24.0%,0.0%,2.7%,8.4,28.0,13.1µM*
CCC(C)(C)n1nnnc1CN(Cc1cc2cc(OC)ccc2[nH]c1=O)C1CCCC1,?,4.1%,-32.3%,-3.6,8.0,24.4%
COC(=O)CNc1nc(Cl)nc(Nc2ccc(Cl)cc2)n1,-7.2%,0.4%,·,-0.7,-12.6,-25.2%
CC(C)(C)C1CCC(=O)N(CCSc2ccccc2)CC1 (stereo unspecified),260.1%,-11.6%,-17.0%,32.2*,61.8*,8.4%
COc1ccc(OCC(=O)N/N=C2/C=C(C)CC2)cc1,?,-2.5%,7.7%,0.9,-11.6,?
Cc1[nH]n(C(N)=S)c(=O)c1N=Nc1cccc([N+](=O)[O-])c1C,?,5.5%,-11.1%,56.9*,51.2*,7.2%
O=C(c1ccc2oc(CCCc3ccccc3)nc2c1)N1CCCC1,24.1%,1.9%,-34.4%,63.1*,129.4*,21.6%
Cc1ccc(Oc2nc(CN3CCOCC3)nc3sc4c(c23)CCC(C)C4)cc1 (stereo unspecified),?,-54.0%,-15.5%,-1.0,22.1,?
CN(C)c1cccc(C(=O)N(Cc2ccccc2)Cc2ccccc2)c1,-11.8%,-12.4%,-72.1%,1.4,-3.4,10.4µM*
CCOC(=O)c1cc(-c2ccc(Cl)cc2)nc2c1c(C)nn2CCC#N,?,-1.1%,-54.6%,-5.6,-15.1,?
CNC(=O)c1ccccc1-c1cn(C)c2ccccc2c1=O,i,-2.0%,·,-7.7,21.5,0.0%
CCOC(=O)C1=C(c2ccccc2)NC(=O)NC1c1ccc(OC)cc1OC (stereo unspecified),·,-0.6%,-3.7%,-3.0,-5.2,0.4%
O=C(NCC1CC1)C1(S(=O)(=O)c2ccccc2)CC=CC1,-0.1%,-0.1%,-1.0%,-0.8,-5.3,0.3%
O=C(Nn1cnc2ccccc2c1=O)c1ccccc1F,29.1%,-1.1%,-7.6%,11.2*,40.1,0.0%
SMILES,Pf growth 48h,SARS PLP yeast,NS1 function inh,CHX counter,Shiga toxin inh,Pf growth 96h
CC(=O)c1ccc(S(=O)(=O)NCCCC(=O)N(C)Cc2ccc3c(c2)OCO3)cc1,?,-2.2%,·,·,·,?
COc1ccc(S(=O)(=O)N2CCN(c3nc4ccccc4nc3-n3nc(C)cc3C)CC2)cc1,?,4.9%,-41.7%,-3.0,-3.6,9.28µM*
COc1ccc(NC(=O)CCCC(=O)c2ccccc2)c(OC)c1,?,-1.4%,-4.3%,16.3*,20.6,?
c1ccc(C(Cc2nc(-c3cccnc3)no2)c2ccccc2)cc1,?,-4.6%,-17.5%,-1.2,9.3,?
CCOC(=O)c1c(NC(=O)COC(=O)CCOc2ccccc2C)sc(C(=O)NC)c1C,-4.4%,-16.2%,·,·,·,-13.0%
COc1cc(CC(=O)O)c(C(C)=O)cc1OC,7.1%,1.4%,9.9%,-2.3,-11.3,3.7µM*
CC(C)(C)c1nc(CN2CCCCC2)cc(CN2CCCCC2)c1O,9.28µM*,1.3%,-6.1%,-1.8,-11.8,?
O=C(O)c1ccccc1C(=O)OCc1ccccc1,31.7%,·,-4.8%,5.0,16.9,74.1%
COC(=O)Nc1ccc(N2CCOCC2)c(S(=O)(=O)N2CCOCC2)c1,27.8%,4.9%,1.6%,-4.2,14.3,144.1%
CCC(=O)Nc1nc(-c2ccc3c(c2)CC(C)N3S(C)(=O)=O)cs1 (stereo unspecified),-0.5%,-0.8%,-1.6%,26.2*,39.3,56.1%
COc1ccc(C)cc1NC(=O)N1CCC(CO)(CC2CCCCO2)CC1 (stereo unspecified),-6.1%,0.4%,-0.8%,-3.0,11.1,?
Cc1ccc(C)c(N2CCN(C(=O)CCc3nc(-c4ccc(Br)cc4)no3)CC2)c1,·,-2.5%,·,·,·,·
CS(=O)(=O)N1CCC(C(=O)N2CCN(c3ccc(F)cc3)CC2)CC1,-9.4%,0.9%,-0.7%,-1.2,33.1,18.3%
O=C(N/N=C1\CC(c2ccccc2)Oc2ccccc21)c1ccccn1 (stereo unspecified),?,-0.4%,·,15.4*,50.6*,-43.1%[5.75 µM]
Cc1c(C(=O)N2CCOCC2)sc(NC(=O)Cc2ccccc2)c1C#N,-6.9%,0.3%,1.2%,1.3,-15.2,0.0%
O=C(c1ccco1)N1CCN(C(=O)c2cc3sccc3n2Cc2ccccc2)CC1,11.7µM*,10.1%,-1.2%,-3.8,-16.8,-13.8%
CCn1c(N2CCN(S(=O)(=O)c3ccc(OC)cc3)CC2)nc2ccccc21,?,-2.3%,-64.3%,-2.8,-10.2,11.7µM*
CC(NC(=O)CN(C)S(=O)(=O)c1ccc(Br)s1)c1ccccc1 (stereo unspecified),5.6%,2.0%,-16.9%,36.0*,84.1*,-11.5%
O=C(COc1ccc(F)cc1)NCCc1nc2ccccc2[nH]1,·,·,·,-2.2,-7.3,·
